Several values for one entry are separate records, joined by “and”; a condition that tells them apart may be missing. Identical values can stand only once. The panel holds about 79,000 compounds, 15% with a hit somewhere; the sample as a whole holds those more often. Activity calls are given as the source filed them. No stated cut-off is given here; in the data, active means growth inhibition above about 70%; inactive means the rest.
What was measured:
[1] = NCI Yeast Anticancer Drug Screen. Data for the mlh1 strain (AID 171);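 further: 0% = growth of vehicle-treated control cultures of the same strain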; settings: S. cerevisiae mlh1 strain growth inhibition, stronger effect = higher value
Method in brief: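 Inhibition values reflect reduced yeast growth in the presence of compound, referenced to vehicle controls, using a strain chosen for its alteration in DNA repair or cell cycle control.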

[2] = NCI Yeast Anticancer Drug Screen. Data for the sgs1 strain (AID 173);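 further: 0% = growth of vehicle-only control cultures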; settings: S. cerevisiae sgs1 mutant, stronger effect = higher value
Method in brief: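 Vehicle-treated cultures served as reference for growth inhibition of a yeast strain altered in DNA damage repair or cell cycle control after compound exposure.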

[3] = NCI Yeast Anticancer Drug Screen. Data for the mlh1 rad18 strain (AID 175); settings: S. cerevisiae mlh1 rad18 strain growth inhibition, stronger effect = higher value
Method in brief: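 Inhibition values reflect reduced growth of mutant yeast versus vehicle-treated controls following compound exposure; the mutations affect DNA damage repair.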

[4] = NCI Yeast Anticancer Drug Screen. Data for the rad18 strain (AID 177); settings: S. cerevisiae rad18 mutant growth inhibition, stronger effect = higher value
Method in brief: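 Steps: expose repair-mutant yeast to compound; measure growth; express as inhibition relative to vehicle control.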

[5] = NCI Yeast Anticancer Drug Screen. Data for the rad52 strain (AID 147);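 further: 0% = growth of vehicle-treated control cultures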; settings: S. cerevisiae rad52 mutant growth inhibition, stronger effect = higher value
Method in brief: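 Inhibition of yeast growth, referenced to vehicle controls, was the measured output for a strain with defective DNA damage repair.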

[6] = NCI Yeast Anticancer Drug Screen. Data for the wt1 strain (AID 149);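 further: 0% = growth of vehicle-treated wt1 cultures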; settings: S. cerevisiae wt1 strain (SPY 50644) growth inhibition, stronger effect = higher value
Method in brief: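 Measured: growth of wt1 yeast under compound versus vehicle treatment, reported as inhibition.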

[7] = NCI Yeast Anticancer Drug Screen. Data for the rad50EPP+ strain (AID 151);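 further: 0% = growth of vehicle-treated control cultures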; settings: S. cerevisiae rad50 mutant strain, stronger effect = higher value
Method in brief: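 Genetically defined yeast (rad50EPP+, DNA damage repair alteration) is grown with compound, and inhibition of growth is expressed relative to vehicle-treated controls.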

[8] = NCI Yeast Anticancer Drug Screen. Data for the rad50 strain (AID 155);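 further: 0% = growth of vehicle-only cultures of the same strain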; settings: S. cerevisiae rad50 strain growth inhibition, stronger effect = higher value
Method in brief: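 Growth of the mutant yeast was measured after compound exposure and referenced to vehicle-treated cultures.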

[9] = NCI Yeast Anticancer Drug Screen. Data for the mec2-1 strain (AID 157); settings: S. cerevisiae mec2-1 strain, stronger effect = higher value
Method in brief: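 Each compound was tested on mec2-1 yeast, a strain altered in DNA damage repair or cell cycle control. Growth inhibition is reported relative to vehicle.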

[10] = NCI Yeast Anticancer Drug Screen. Data for the rad14 strain (AID 159);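 further: 0% = growth of vehicle-treated control cultures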; settings: S. cerevisiae rad14 strain growth inhibition, stronger effect = higher value
Method in brief: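 Here, inhibition of yeast growth was measured after compound exposure, using a strain with a genetic defect in DNA damage repair and vehicle-treated cultures as the reference.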

[11] = NCI Yeast Anticancer Drug Screen. Data for the sgs1 mgt1 strain (AID 161);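 further: 0% = growth of cultures given vehicle only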; settings: S. cerevisiae sgs1 mgt1 strain, stronger effect = higher value
Method in brief: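 Inhibition of yeast growth, normalised to vehicle-treated controls, is reported for a strain bearing genetic alterations in DNA damage repair.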

[12] = NCI Yeast Anticancer Drug Screen. Data for the CLN2oe strain (AID 163);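 further: 0% = growth of vehicle-only control cultures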; settings: S. cerevisiae CLN2oe strain, stronger effect = higher value
Method in brief: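 First, the altered yeast strain was treated with each compound; second, its growth was measured; finally, inhibition was derived by comparison with vehicle controls.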

[13] = NCI Yeast Anticancer Drug Screen. Data for the cln2 rad14 strain (AID 165);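 further: 0% = growth equal to vehicle treated cultures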; settings: S. cerevisiae cln2 rad14 strain, stronger effect = higher value
Method in brief: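 Test compounds were added to cln2 rad14 yeast cultures; inhibition of growth was then determined by comparison with vehicle treatment.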

[14] = NCI Yeast Anticancer Drug Screen. Data for the bub3 strain (AID 167); settings: S. cerevisiae bub3 mutant strain, stronger effect = higher value
Method in brief: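 Whole-cell yeast assay. The mutant strain was incubated with compounds, and growth inhibition was determined by comparison with vehicle-treated cells.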

[15] = NCI Yeast Anticancer Drug Screen. Data for the wt2 strain (AID 169);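 further: 0% = growth of vehicle-treated yeast cultures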; settings: S. cerevisiae wt2 strain growth inhibition, stronger effect = higher value
Method in brief: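 The panel's yeast strains carry defined changes in DNA repair or cell cycle genes. Each strain is grown with compound, and growth loss is scored relative to vehicle.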

[16] = at 5.0 µM (retest, dose inferred, filed as 0.5)
[17] = at 50.0 µM (retest, dose inferred, filed as 5.0)

Measured: growth inhibition

Nc1nc(-c2ccccc2)c(-c2ccccc2)[se]1
inactive: [1]; at 1.2 µM 0% | [1]; at 3.7 µM 2% | [1]; at 11.0 µM 0% | [1]; at 33.0 µM 6% | [1]; at 100.0 µM 17% | [2]; at 1.2 µM -18% | [2]; at 3.7 µM 7% | [2]; at 11.0 µM 11% | [2]; at 33.0 µM 6% | [2]; at 100.0 µM 32% | [3]; [16] 6% | [3]; [17] 10% | [3]; at 50.0 µM 62.5% | [4]; at 1.2 µM 5% | [4]; at 3.7 µM 8% | [4]; at 11.0 µM 6% | [4]; at 33.0 µM 15% | [4]; at 100.0 µM 51%

N#CC(C#N)=Cc1ccc(C#N)cc1
active: [8]; [17] 90% | [3]; [17] 76%
inactive: [5]; at 1.2 µM 0% | [5]; at 3.7 µM -4% | [5]; at 11.0 µM -1% | [5]; at 33.0 µM 0% | [5]; at 100.0 µM 11% | [6]; at 1.2 µM -2% | [6]; at 3.7 µM -2% | [6]; at 11.0 µM -3% | [6]; at 33.0 µM -2% | [6]; at 100.0 µM 3% | [7]; at 1.2 µM -2% | [7]; at 3.7 µM -2% | [7]; at 11.0 µM 0% | [7]; at 33.0 µM 0% | [7]; at 100.0 µM 0% | [8]; at 1.2 µM 1% | [8]; at 3.7 µM -4% | [8]; [16] -109% | [8]; at 11.0 µM 2% | [8]; at 33.0 µM 10% | [8]; at 50.0 µM -6.65% and 24.1% | [8]; at 100.0 µM 9% | [9]; at 1.2 µM 3% | [9]; at 3.7 µM 0% | [9]; [16] -47% | [9]; at 11.0 µM 6% | [9]; at 33.0 µM 3% | [9]; [17] 15% | [9]; at 50.0 µM -8.25% and 5.55% | [9]; at 100.0 µM 7% | [10]; at 1.2 µM 1% | [10]; at 3.7 µM 1% | [10]; at 11.0 µM 2% | [10]; at 33.0 µM 6% | [10]; at 100.0 µM 16% | [11]; [16] -56% | [11]; [17] 62% | [11]; at 50.0 µM -16.8% and -0.4% | [12]; at 1.2 µM -4% | [12]; at 3.7 µM -2% | [12]; at 11.0 µM 1% | [12]; at 33.0 µM 0% | [12]; at 100.0 µM 11% | [13]; [16] -60% | [13]; [17] -7% | [13]; at 50.0 µM 50.4% and 4.05% | [14]; at 1.2 µM -4% | [14]; at 3.7 µM -8% | [14]; [16] -65% | [14]; at 11.0 µM -7% | [14]; at 33.0 µM -7% | [14]; [17] 51% | [14]; at 50.0 µM -0.75% and 31.1% | [14]; at 100.0 µM 7% | [15]; at 1.2 µM -1% | [15]; at 3.7 µM -1% | [15]; at 11.0 µM -1% | [15]; at 33.0 µM 1% | [15]; at 100.0 µM 5% | [1]; at 1.2 µM 8% | [1]; at 3.7 µM -4% | [1]; at 11.0 µM -1% | [1]; at 33.0 µM 1% | [1]; at 100.0 µM 2% | [2]; at 1.2 µM -1% | [2]; at 3.7 µM -2% | [2]; at 11.0 µM -2% | [2]; at 33.0 µM -2% | [2]; at 100.0 µM 14% | [3]; [16] -109% | [3]; at 50.0 µM -24.6% and 16.7% | [4]; at 1.2 µM -1% | [4]; at 3.7 µM -1% | [4]; at 11.0 µM -1% | [4]; at 33.0 µM 0% | [4]; at 100.0 µM 9%

CC1CN1C1=C(Cl)C(=O)C(N2CC2C)=C(Cl)C1=O (centres undefined)
active: [5]; at 33.0 µM 97% | [5]; at 100.0 µM 97% | [6]; at 33.0 µM 81% | [6]; at 100.0 µM 97% | [7]; at 33.0 µM 94% | [7]; at 100.0 µM 97% | [8]; at 11.0 µM 79% | [8]; at 33.0 µM 97% | [8]; [17] 95% | [8]; at 100.0 µM 98% | [9]; at 33.0 µM 92% | [9]; [17] 93% | [9]; at 100.0 µM 98% | [10]; at 33.0 µM 97% | [10]; at 100.0 µM 98% | [11]; [17] 96% | [13]; [17] 82% | [14]; at 33.0 µM 86% | [14]; [17] 93% | [14]; at 100.0 µM 95% | [15]; at 33.0 µM 96% | [15]; at 100.0 µM 98% | [1]; at 100.0 µM 97% | [2]; at 11.0 µM 78% | [2]; at 33.0 µM 97% | [2]; at 100.0 µM 97% | [3]; [17] 97% | [4]; at 1.2 µM 92% | [4]; at 3.7 µM 96% | [4]; at 11.0 µM 96% | [4]; at 33.0 µM 97% | [4]; at 100.0 µM 97%
inactive: [5]; at 1.2 µM 22% | [5]; at 3.7 µM 40% | [5]; at 11.0 µM 64% | [6]; at 1.2 µM 0% | [6]; at 3.7 µM -4% | [6]; at 11.0 µM 12% | [7]; at 1.2 µM 8% | [7]; at 3.7 µM 21% | [7]; at 11.0 µM 47% | [8]; at 1.2 µM 16% | [8]; at 3.7 µM 27% | [8]; [16] 19% | [8]; at 50.0 µM 46% | [9]; at 1.2 µM 2% | [9]; at 3.7 µM 1% | [9]; [16] 15% | [9]; at 11.0 µM 6% | [9]; at 50.0 µM 18.8% | [10]; at 1.2 µM 22% | [10]; at 3.7 µM 37% | [10]; at 11.0 µM 50% | [11]; [16] 39% | [11]; at 50.0 µM 69.3% | [12]; at 1.2 µM 0% | [12]; at 3.7 µM -8% | [12]; at 11.0 µM -7% | [12]; at 33.0 µM 27% | [12]; at 100.0 µM 54% | [13]; [16] -3% | [13]; at 50.0 µM 10.3% | [14]; at 1.2 µM 18% | [14]; at 3.7 µM 15% | [14]; [16] 23% | [14]; at 11.0 µM 29% | [14]; at 50.0 µM 45.4% | [15]; at 1.2 µM -6% | [15]; at 3.7 µM 3% | [15]; at 11.0 µM 43% | [1]; at 1.2 µM -1% | [1]; at 3.7 µM -1% | [1]; at 11.0 µM 24% | [1]; at 33.0 µM 64% | [2]; at 1.2 µM 22% | [2]; at 3.7 µM 37% | [3]; [16] 59% | [3]; at 50.0 µM 69.1%

Source: PubChem BioAssay (NCI)
